Results as given in PubChem BioAssay (Tox21).
Where “and” joins values, the source holds several entries; their conditions need not be identical. Equal values may be shown once. Records with an inconclusive call do not appear. Calls of active or inactive are those of the source. Unless noted, the call rests on the fitted dose curve; in most records, active means well fitted curve in the direction sought with a large enough effect in the repeat runs; inconclusive means weak or mixed curves; inactive means no such curve, though single readings can be large; an effect the other way counts as inactive or inconclusive.

Assays:
[1] = qHTS assay to identify small molecule agonists of the RXR signaling pathway - cell viability counter screen (AID 1159529); further: potency means the concentration at half of the fitted maximal effect; nearly all actives have a fitted effect of over 50% in size
Outline: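 Counter screen: CellTiter-Glo luminescence. Cells: RXR-alpha-UAS-bla HEK 293T. Medium: 2% charcoal-stripped FBS. Treatment: 16 h, 37 C. Reagent incubation: 30 min, RT.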

[2] = target: Luciferin 4-monooxygenase (Photinus pyralis) (UniProt P08659); assay: qHTS assay to identify small molecule inhibitors of firefly luciferase (AID 1224835); further: nearly all actives have a fitted effect of over 25% in size; further: potency means the concentration at half of the fitted maximal effect
Outline: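 Quantitative HTS format; KM concentrations of both substrates. Purified P. pyralis FLuc activity quantified from luminescence images.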

[3] = qHTS assay to identify small molecule agonists of the constitutive androstane receptor (CAR) signaling pathway - cell viability counter screen (AID 1224836); further: nearly all actives have a fitted effect of over 45% in size; further: potency means the concentration at half of the fitted maximal effect
Outline: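 Double-stable HepG2 hepatoma cells (hCAR plus CYP2B6-2.2kb) are treated for 23 h at 37 C with test compounds in 15-point concentration series. PK11195 at 0.75 uM final is co-added. Cell viability is quantified by CellTiter-Fluor.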

[4] = qHTS assay to identify small molecule antagonists of the constitutive androstane receptor (CAR) signaling pathway - cell viability counter screen (AID 1224837); further: nearly all actives have a fitted effect of over 45% in size; further: potency means the concentration at half of the fitted maximal effect
Outline: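 HepG2 cells stably carrying hCAR and CYP2B6-2.2kb reporter, stimulated with 50 nM CITCO and compounds at 15 concentrations for 23 h at 37 C. Viability measured by CellTiter-Fluor fluorescence.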

[5] = target: Nuclear receptor subfamily 1 group I member 3 (Homo sapiens) (UniProt Q14994); assay: qHTS assay to identify small molecule antagonists of the constitutive androstane receptor (CAR) signaling pathway (AID 1224838); further: nearly all actives have a fitted effect of over 40% in size; further: potency means the concentration at half of the fitted maximal effect
Outline: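 HepG2 cells stably carrying hCAR and a CYP2B6-2.2kb luciferase reporter, seeded 4 hrs before compound (15 concentrations). Stimulated with 50 nM CITCO for 24 hr at 37 C. ONE-Glo luminescence read after 30 min at room temperature.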

[6] = qHTS assay to identify small molecule antagonists of the estrogen related receptor signaling pathway with the pleiotropic PPARgamma coactivator (PGC) from Tox21 10K library - cell viability counter screen (AID 1224840; active means well fitted cell-killing curve with a large enough effect in the repeat runs, not every such curve was filed as active; further: nearly all actives have a fitted effect of over 40% in size; further: potency means the concentration at half of the fitted maximal effect)
Outline: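 PGC/ERR cells (2,000/well) plated 6 h, then compound-treated for 17.5 h at 37 C. Viability measured by CellTiter-Fluor fluorescence after 30 min at 37 C, multiplexed with the pathway assay.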

[7] = qHTS assay to identify small molecule antagonists of the estrogen related receptor signaling pathway with the pleiotropic PPARgamma coactivator (PGC) from Tox21 10K library (AID 1224841; call rule not given here; further: actives are mostly falling curves and most rising ones were filed inactive; nearly all actives have a fitted effect of over 50% in size; further: potency means the concentration at half of the fitted maximal effect)
Outline: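 PGC/ERR cell line, 2,000 cells/well, pre-incubated 6 hours at 37 C, then exposed to compounds for 18 hours at 37 C; luciferase read with One-Glo luminescence after 30 min at room temperature.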

[8] = qHTS assay to identify small molecule agonists of the estrogen related receptor signaling pathway with the pleiotropic PPARgamma coactivator (PGC) from Tox21 10K library (AID 1224842); further: nearly all actives have a fitted effect of over 15% in size
Outline: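 PGC/ERR reporter cells (NTP line) were seeded 2,000 per well, rested 6 h at 37 C/5% CO2, then pin-dosed with compounds in DMSO for 18 h at 37 C; luciferase read by One-Glo luminescence after 30 min at room temperature.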

[9] = qHTS assay to identify small molecule antagonists of the retinoid acid receptor (RAR) signaling pathway - cell viability counter screen (AID 1159551); further: nearly all actives have a fitted effect of over 35% in size; further: potency means the concentration at half of the fitted maximal effect
Outline: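 C3RL4 RARE-luciferase cells, 1,000/well, incubated overnight, then dosed with compound plus 1 uM retinol (final). After 6 hr at 37 C, viability read by CellTiter-Glo ATP luminescence following 30 min at room temperature.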

[10] = qHTS assay to identify small molecule antagonists of the retinoic acid receptor (RAR) signaling pathway (AID 1159552; further: nearly all actives have a fitted effect of over 50% in size; further: potency means the concentration at half of the fitted maximal effect)
Outline: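 Antagonism of retinol-induced RARE reporter activity was measured in C3RL4 cells. Exposure to compounds and 1 uM final retinol lasted 6 hr at 37 C, with luminescence as endpoint.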

[11] = qHTS assay to identify small molecule agonists of the retinoic acid receptor (RAR) signaling pathway (AID 1159553); further: potency means the concentration at half of the fitted maximal effect
Outline: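 C3RL4 RARE-luciferase cells were seeded at 1,000/well and grown overnight at 37 C, then exposed to compounds for 6 hr at 37 C, 5% CO2. Luciferase reagent was added and luminescence was read after 30 min at room temperature.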

[12] = target: Nuclear receptor subfamily 1 group I member 3 (Homo sapiens) (UniProt Q14994); assay: qHTS assay to identify small molecule agonists of the constitutive androstane receptor (CAR) signaling pathway (AID 1224839); further: nearly all actives have a fitted effect of over 15% in size; further: potency means the concentration at half of the fitted maximal effect
Outline: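 Readout: firefly luciferase luminescence via ONE-Glo. System: HepG2 double-stable for hCAR and CYP2B6-2.2kb. Conditions: 15-point compound titration, PK11195 at 0.75 uM final, 24 h incubation.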

[13] = qHTS assay to identify small molecule antagonists of the estrogen related receptor (ERR) signaling pathway - cell viability counter screen (AID 1224818); further: series mostly up to about 46 µM
Outline: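 ERR cells, 2,000 per well, compound added after 6 h and incubated 17.5 h at 37 C. Viability read by CellTiter-Fluor fluorescence after a further 30 min at 37 C.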

[14] = qHTS assay to identify small molecule antagonists of the estrogen related receptor signaling pathway with the pleiotropic PPARgamma coactivator (PGC) cell viability counter screen (AID 1224822; further: series mostly up to about 46 µM)
Outline: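 PGC/ERR cells rested 6 h, then compound-treated 17.5 h at 37 C. CellTiter-Fluor added for 30 min at 37 C, viability measured by fluorescence intensity.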

[15] = qHTS assay to identify small molecule antagonists of the estrogen related receptor (ERR) signaling pathway from Tox21 library - cell viability counter screen (AID 1224834); further: nearly all actives have a fitted effect of over 30% in size; further: potency means the concentration at half of the fitted maximal effect
Outline: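 ERR reporter cells, 2,000 per well, rested 6 h, then exposed to compound in DMSO for 17.5 hours at 37 C. Viability read as fluorescence after 30 min with CellTiter-Fluor.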

[16] = target: Thyrotropin receptor (Homo sapiens) (UniProt P16473); assay: qHTS assay to identify small molecule agonists of the thyroid stimulating hormone receptor (TSHR) signaling pathway (AID 1224843; calls by dose curve; further: nearly all actives have a fitted effect of over 45% in size; further: potency means the concentration at half of the fitted maximal effect)
Outline: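 TSHR-expressing HEK293 cells (800 per well) were exposed to compounds for 30 min at room temperature. cAMP was then detected by HTRF competition with cAMP-d2 and anti-cAMP cryptate, read after 1 h at room temperature. Fifteen concentrations, triplicate.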

[17] = qHTS assay to identify small molecule agonists of the estrogen related receptor (ERR) signaling pathway (AID 1224820)
Outline: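 Quantitative HTS of the LOPAC library used NTP ERR reporter cells treated 18 h at 37 C. Signal is luminescence after One-Glo addition and a 30 min room-temperature incubation.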

[18] = qHTS assay to identify small molecule agonists of the estrogen related receptor signaling pathway with the pleiotropic PPARgamma coactivator (PGC) (AID 1224823)
Outline: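 Cell-based luciferase assay in the NTP-supplied PGC/ERR line, 2,000 cells/well; 18 h compound exposure at 37 C, luminescence after One-Glo.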

Measured: Potency

Thyrotropin receptor (Homo sapiens), sequence (P16473 whole entry, looked up): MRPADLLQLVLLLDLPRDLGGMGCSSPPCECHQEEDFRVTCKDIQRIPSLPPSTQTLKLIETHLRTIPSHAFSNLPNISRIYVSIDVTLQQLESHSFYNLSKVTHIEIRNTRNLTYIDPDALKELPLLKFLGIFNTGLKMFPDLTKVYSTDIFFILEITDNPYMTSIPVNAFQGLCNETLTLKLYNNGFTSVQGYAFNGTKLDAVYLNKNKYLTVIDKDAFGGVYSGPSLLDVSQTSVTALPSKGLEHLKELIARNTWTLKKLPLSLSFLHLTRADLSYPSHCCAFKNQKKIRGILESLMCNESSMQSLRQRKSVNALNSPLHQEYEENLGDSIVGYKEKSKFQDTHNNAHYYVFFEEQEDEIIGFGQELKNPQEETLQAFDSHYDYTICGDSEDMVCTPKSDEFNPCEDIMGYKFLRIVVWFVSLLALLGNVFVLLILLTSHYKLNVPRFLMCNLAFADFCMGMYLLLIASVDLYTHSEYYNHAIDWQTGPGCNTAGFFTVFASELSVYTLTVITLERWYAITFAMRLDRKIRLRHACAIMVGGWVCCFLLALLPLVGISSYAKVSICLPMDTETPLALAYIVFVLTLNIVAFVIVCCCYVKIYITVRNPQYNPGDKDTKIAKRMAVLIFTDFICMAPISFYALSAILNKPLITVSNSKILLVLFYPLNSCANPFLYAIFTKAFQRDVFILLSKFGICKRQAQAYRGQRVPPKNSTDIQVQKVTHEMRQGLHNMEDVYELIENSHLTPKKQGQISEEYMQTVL
Luciferin 4-monooxygenase (Photinus pyralis), sequence (P08659 whole entry, looked up): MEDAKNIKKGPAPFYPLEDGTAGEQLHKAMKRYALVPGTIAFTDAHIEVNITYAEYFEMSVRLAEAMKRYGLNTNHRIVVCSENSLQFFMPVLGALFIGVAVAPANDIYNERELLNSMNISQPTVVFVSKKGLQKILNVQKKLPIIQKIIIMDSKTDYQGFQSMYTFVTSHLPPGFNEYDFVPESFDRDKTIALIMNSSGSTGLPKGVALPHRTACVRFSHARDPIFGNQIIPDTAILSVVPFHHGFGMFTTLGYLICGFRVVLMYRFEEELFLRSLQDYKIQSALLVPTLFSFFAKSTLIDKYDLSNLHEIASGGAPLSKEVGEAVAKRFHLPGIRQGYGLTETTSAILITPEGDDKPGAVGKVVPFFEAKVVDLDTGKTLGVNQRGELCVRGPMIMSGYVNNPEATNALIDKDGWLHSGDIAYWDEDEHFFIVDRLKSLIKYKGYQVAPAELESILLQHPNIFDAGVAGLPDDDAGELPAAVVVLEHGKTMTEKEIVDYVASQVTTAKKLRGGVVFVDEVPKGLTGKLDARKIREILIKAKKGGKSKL
Nuclear receptor subfamily 1 group I member 3 (Homo sapiens), sequence (Q14994 whole entry, looked up): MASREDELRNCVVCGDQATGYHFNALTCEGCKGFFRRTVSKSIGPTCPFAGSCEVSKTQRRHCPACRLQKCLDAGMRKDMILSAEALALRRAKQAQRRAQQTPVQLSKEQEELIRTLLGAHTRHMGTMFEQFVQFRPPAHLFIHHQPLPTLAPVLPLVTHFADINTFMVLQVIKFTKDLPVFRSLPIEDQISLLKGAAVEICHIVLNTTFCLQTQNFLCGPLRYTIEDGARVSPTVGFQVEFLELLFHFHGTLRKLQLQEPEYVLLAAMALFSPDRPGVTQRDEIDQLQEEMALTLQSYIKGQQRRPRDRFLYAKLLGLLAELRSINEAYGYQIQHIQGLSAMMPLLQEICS

ClC1=C(Cl)C2(Cl)C3C(Cl)C(Cl)CC3C1(Cl)C2(Cl)Cl (centres undefined)
active: [1] 21.8 µM and 21.9 µM | [6] 61.1 µM | [7] 60.9 µM and 43.3 µM
inactive: [2] | [3] | [4] | [5] | [8]

O=[N+]([O-])c1ccc2ccc3cccc4ccc1c2c34
inactive: [9] | [10] | [11] | [2] | [4] | [12] | [6]
active: [5] 4.85 µM

O=C(O)COc1nc(Cl)c(Cl)cc1Cl
inactive: [9] | [10] | [11] | [13] | [14] | [15] | [3] | [4] | [5] | [12] | [6] | [16]

Fc1cccc(Cl)c1CCl
inactive: [9] | [10] | [11] | [3] | [4] | [5] | [6] | [16]

CCOC(=O)CC(=O)CCl
inactive: [9] | [11] | [15] | [2] | [3] | [4] | [5] | [6]

NNC(=O)c1ccccc1
inactive: [9] | [2] | [3] | [5] | [6] | [16]
active: [11] 1.77 µM | [12] 62.8 µM

Cc1cccc(OP(=O)(Oc2cccc(C)c2)Oc2cccc(C)c2)c1
active: [12] 30.6 µM
inactive: [9] | [10] | [15] | [3] | [4] | [5] | [6] | [16]

ClC1=C(Cl)[C@]2(Cl)[C@@H]3[C@@H](Cl)[C@@H](Cl)C[C@@H]3[C@@]1(Cl)C2(Cl)Cl
inactive: [9] | [10] | [15] | [2] | [4] | [5] | [12] | [6] | [7] | [8]

Cc1cc(Cl)ccc1O[C@H](C)C(=O)O
inactive: [9] | [15] | [2] | [3] | [4] | [12] | [6]

S=C(SSC(=S)N1CCCCC1)N1CCCCC1
inactive: [9] | [12] | [8] | [16]
active: [15] 0.531 µM | [2] 1.74 µM | [3] 0.841 µM | [4] 0.335 µM | [5] 0.376 µM

BrC(Br)C(Br)(Br)Br
inactive: [9] | [11] | [4] | [12] | [6]
active: [2] 22.6 µM

C[C@]12CC[C@H](O)C[C@H]1CC[C@@H]1[C@@H]2C[C@@H](O)[C@]2(C)[C@@H](C3=CC(=O)OC3)CC[C@]12O
active: [15] 0.77 µM | [5] 1.22 µM | [7] 3.86 µM
inactive: [9] | [2] | [8] | [16]

N#CNC#N
inactive: [9] | [11] | [15] | [4] | [5] | [12] | [6] | [16]

N#Cc1ccccc1N
inactive: [9] | [15] | [2] | [4] | [5] | [12] | [6] | [8] | [16]

Fc1ccc(Oc2ccnc3cc(Cl)cc(Cl)c23)cc1
inactive: [9] | [10] | [15] | [3] | [4] | [5] | [6]
active: [2] 35.6 µM

CC(=[OH+])/C=C(/C)[O-].CC(=[OH+])/C=C(\C)[O-].CC(=[OH+])/C=C(\C)[O-].[Fe]
inactive: [9] | [15] | [3] | [4] | [6]
active: [2] 39.9 µM

CC(C)C1CCC(Cc2ccc(Cl)cc2)C1(O)Cn1cncn1 (centres undefined)
active: [9] 60.5 µM | [10] 42.8 µM | [15] 53.9 µM | [7] 15.2 µM | [16] 48.1 µM
inactive: [2] | [12] | [8]

Oc1ccc(C(=C(Cl)Cl)c2ccc(O)cc2)cc1
inactive: [9] | [11] | [2] | [3] | [4] | [5] | [8]
active: [12] 48.5 µM

CCC(C)(C)C(=O)OC1=C(c2ccc(Cl)cc2Cl)C(=O)OC12CCCCC2
inactive: [9] | [10] | [15] | [3] | [4] | [5] | [12] | [6] | [7] | [16]

CC(C)Oc1cccc(NC(=O)c2ccccc2C(F)(F)F)c1
inactive: [9] | [11] | [13] | [17] | [14] | [18] | [2] | [3] | [4] | [5] | [6] | [8]
active: [12] 61.1 µM

FC(F)(F)c1cccc(C2=CCN(CCc3ccc4ccccc4c3)CC2)c1
inactive: [9] | [11] | [15] | [2] | [3] | [4] | [5] | [12] | [6] | [7] | [8]

O=C(CCl)C(Cl)Cl
active: [10] 15.5 µM | [3] 21.9 µM | [5] 13.8 µM | [6] 24.6 µM | [7] 61.7 µM
inactive: [9] | [12] | [8]
